According to PubChem BioAssay AID2242 (National Center for Advancing Translational Sciences (NCATS), 2010):
Hit rate of the full screen: of about 200,000 compounds, about 720 (0.36%) were called active. Inconclusive results (about 8%) are left out. Calls follow the shape of the dose curve; as a rule, active = well fitted activation curve with a large enough effect; inconclusive = small, poorly fitted or top-dose-only effect, or effect the other way, or another doubt; inactive = flat fitted curve, though single readings scatter. The list shows a part of the results.

target: Lysosomal alpha-glucosidase (Homo sapiens) (UniProt P10253); test: qHTS Assay for Activators of Human alpha-Glucosidase as a Potential Chaperone Treatment of Pompe Disease; details: purified enzyme, 4-MU-alpha-glucoside fluorescence, 20 min; series mostly up to 76.9 µM; also: nearly all actives have a fitted effect of over 80% in size
Procedure, shortened: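 Compounds titrated up to 77 uM against 4 nM enzyme and 400 uM methylumbelliferyl substrate at room temperature, 20 min, pH 5.0. Basic stop, then 4-methylumbelliferone fluorescence (365/440 nm) normalized to no-enzyme and enzyme controls; Hill-equation AC50.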
Potency is read from the fitted curve at half-maximal effect.

Potency, inactive:
CCOC(=O)/C(C#N)=C/c1cn(CCC(=O)O)nc1-c1ccc(Br)cc1

Potency, active:
CC(=O)c1ccc(-c2nc3ccccc3n2C)o1 31.6 µM
CC12CCC(=O)N1c1c(sc3nc(N4CCOCC4)c4c(c13)CCCC4)C(=O)N2 (configuration not stated) 35.5 µM
CCOC(=O)C1=C(C)NC2=C(C(=O)CC(C)(C)C2)C1c1cccc(C)n1 (configuration not stated) 35.5 µM
N#Cc1c(NC2CCCCC2)nc(-c2ccco2)c2c1CCCC2 35.5 µM
CCC(=O)c1ccc(/C=C/c2nc3ccccc3n2C)o1 35.5 µM
N#Cc1c(-c2ccco2)cc(-c2cccnc2)nc1N 28.2 µM
CCCCC(NS(=O)(=O)c1ccc(C)cc1)C(=O)Oc1ccc2c3c(c(=O)oc2c1)CCC3 (configuration not stated) 31.6 µM
COc1cccc(-c2ccc(C#N)c(=O)[nH]2)c1 39.8 µM
CCOC(=O)c1cc2c(s1)-c1c(C)cccc1OC2 35.5 µM
CC(C)OCCCn1c(-c2ccco2)nc2nc3ccccc3nc21 35.5 µM
Cn1c(C(=O)N2COCC2(C)C)cc2c(=O)n3ccccc3nc21 35.5 µM
CCN(CC)C(=O)c1cc2c(=O)n3ccccc3nc2s1 31.6 µM
COC(=O)Nc1nnc(/C=C/c2ccccc2)s1 31.6 µM
CC(C)C(=O)Nc1c2c(nc3ccccc13)N(C)CC2 35.5 µM
COc1cc(C(=O)Nc2sc3c(c2C(=O)NCc2ccco2)CCCC3)cc(OC)c1OC 28.2 µM
CCCCn1c(NS(=O)(=O)c2ccccc2)c(S(=O)(=O)c2ccc(C)cc2)c2nc3ccccc3nc21 35.5 µM
Nc1c(Cl)cc(Cl)cc1C(=O)OCC(=O)N1CCOCC1 31.6 µM
CCC(O)CNc1nc(SC)nc2sc3c(c12)CCN(C)C3 (configuration not stated) 28.2 µM
CN(C)c1oc(/C=C/c2ccccc2)nc1C#N 31.6 µM
CCN(CC)CCCNC(=O)CCC(=O)Nc1ccc2nc(N3CCC(C)CC3)cc(C)c2c1 39.8 µM
COC(=O)c1c(N)n(CCCN2CCOCC2)c2nc3ccccc3nc12 31.6 µM
CN1CCc2c(sc3c2C(=O)NC(c2ccco2)N3)C1 (configuration not stated) 31.6 µM
Fc1ccc(-n2c(-c3cccs3)nc3nc4ccccc4nc32)cc1 3.55 µM
Cc1cc(=O)oc2cc3c(cc12)OCCN3 35.5 µM
COc1cccc(-c2cc(C(F)(F)F)c(C#N)c(=O)[nH]2)c1 35.5 µM
Cc1cc(=O)n2cccc(O)c2n1 25.1 µM
Cc1ccc(C2OC34CCCCCC3C(C#N)(C(=N)O4)C2(C#N)C#N)cc1 (configuration not stated) 31.6 µM
CSc1nnc(-c2cccn(Cc3ccccc3)c2=O)o1 35.5 µM
CCCc1cc(=O)n2c([nH]c3ccccc32)c1C#N 39.8 µM
COC(=O)C1=C(C)NC2=C(C(=O)CC(C)(C)C2)C1c1ccccn1 (configuration not stated) 35.5 µM
CCOC(=O)C1CCN(C(=O)c2cc3c(=O)n4ccccc4nc3n2C)CC1 39.8 µM
CC(C)OC(=O)c1c(N)n(CCCN2CCOCC2)c2nc3ccccc3nc12 39.8 µM
CN1CCCc2cc(C#N)c(=O)[nH]c21 39.8 µM
Cc1c(O)ccc2c3c(c(=O)oc12)CCCC3 35.5 µM
CC(=O)Nc1ccc(S(=O)(=O)NCC(=O)OCc2cc(=O)oc3ccc4ccccc4c23)cc1 35.5 µM
CCOC(=O)c1c(N)n(CC(C)NC(=O)C2CC2)c2nc3ccccc3nc12 (configuration not stated) 35.5 µM
Cc1cc(=O)oc2cc(NS(=O)(=O)c3ccccc3)ccc12 35.5 µM
CCN(CC)Cc1c(O)ccc2c(C)c(CC(=O)OC)c(=O)oc12 35.5 µM
CCCCN(C(=O)NC(=O)C1=C(N2CCOCC2)/C(=C/c2ccccc2)CC1)S(C)(=O)=O 31.6 µM
COc1ccc(-c2cc(C(F)(F)F)n3nc(C(=O)NCCN4CCOCC4)cc3n2)cc1 44.7 µM
Cc1cc(-n2c(=O)c(C#N)cc3c(=O)n4cccc(C)c4nc32)no1 35.5 µM
Cc1ccc(N(C)S(=O)(=O)c2cccc(C(=O)Oc3ccc4c(C)cc(=O)oc4c3)c2)cc1 31.6 µM
Fc1cccc(-n2c(-c3ccco3)nc3nc4ccccc4nc32)c1 6.31 µM
CCOc1ccc2nc(N3CCOCC3)nc(C)c2c1 39.8 µM
N#Cc1c(C(F)(F)F)cc(-c2ccc(F)cc2)[nH]c1=O 35.5 µM
CCC(=O)Oc1ccc2c(c1)OC1(OC(C)=O)OC(C)CC1=C2C (configuration not stated) 5.62 µM
Cc1cc(=O)oc2c(CN(C)Cc3ccccc3)c(O)ccc12 35.5 µM
CCC(=O)Nc1c(S(=O)(=O)c2ccccc2)c2nc3ccccc3nc2n1Cc1ccccc1 39.8 µM
CCCCc1cc(=O)oc2c(CN(CC)CC)c(O)c(Cl)cc12 35.5 µM
CC(=O)Oc1cc(OC(C)=O)c2c(C)cc(=O)oc2c1 35.5 µM
O=C(CN1C(=O)/C(=C\c2cccc(Cl)c2)Oc2ccccc21)N1CCN(c2ccccn2)CC1 3.98 µM
Cc1ccc2nc(-c3ccc(NS(=O)(=O)c4ccc(F)c(F)c4)cc3)sc2c1 3.55 µM
CSc1nc2n(n1)C(c1ccccn1)C1=C(CC(C)(C)CC1=O)N2 (configuration not stated) 35.5 µM
CSc1nnc(-c2cccn(Cc3cccc(Cl)c3)c2=O)o1 28.2 µM
Nc1nc(N)c2nc(-c3ccccc3)c(N)nc2n1 39.8 µM
N#Cc1cnn2c3c(cnc12)C(=O)N1CCc2ccccc2C1C3 (configuration not stated) 3.98 µM
Cc1ccc(S(=O)(=O)Nc2ccc(-c3nc4ccc(C)cc4s3)cc2)cc1 35.5 µM
C=CCSc1nnc(-c2cc3c(s2)-c2ccccc2CC3)o1 25.1 µM
O=C(Oc1ccc2c3c(c(=O)oc2c1)CCCC3)c1cccs1 35.5 µM
CCOC(=O)CCc1c(C)c(C#N)c2[nH]c3ccccc3n2c1=O 31.6 µM
Nc1ccc(-c2nc3ccc(C(=O)O)cc3s2)cc1 35.5 µM
CCCCN1C=C(C(=O)OC)C(c2ccccc2Cl)C(C(=O)OC)=C1 22.4 µM
CCCc1cc(=O)oc2c(CN3CCCC3)c(O)ccc12 35.5 µM
COc1ccccc1-c1cc(C(F)(F)F)c(C#N)c(=O)[nH]1 39.8 µM
CCOC(=O)c1c(N)n(C2CC(C)(C)NC(C)(C)C2)c2nc3ccccc3nc12 31.6 µM
CC(=O)Oc1ccc2c(C)cc(=O)oc2c1 35.5 µM
N#Cc1c(-c2ccccc2F)cc(-c2cccnc2)nc1N 35.5 µM
Nc1c(C(=O)NCCN2CCOCC2)c2nc3ccccc3nc2n1-c1ccccc1 35.5 µM
Cc1ccc(C)n1-c1nccc(-c2ccco2)n1 22.4 µM
CC(C)(C)c1cc(C(F)(F)F)c(C#N)c(=O)[nH]1 35.5 µM
Cc1ccc2nc3c(cc(C(=O)NCC4CCCO4)c(=N)n3CCCOC(C)C)c(=O)n2c1 (configuration not stated) 31.6 µM
O=C(NCCN1CCOCC1)c1cc2c(=O)n3ccccc3nc2n1Cc1ccccc1 35.5 µM
Cc1ccc(C2N(C)c3ccccc3-c3nc4ccccc4n32)o1 (configuration not stated) 39.8 µM
Cc1cc(NCCCn2ccnc2)n2c(nc3ccccc32)c1C#N 35.5 µM
O=C1NC(c2ccco2)Nc2sc3c(c21)CCN(Cc1ccccc1)C3 (configuration not stated) 35.5 µM
CCOC(=O)c1oc2ccccc2c1NC(=O)COc1ccc(F)cc1 35.5 µM
COc1cc(OC)c(-c2nc3ccccc3s2)cc1OC 35.5 µM
C=CCn1c(N)c(C(=O)OC(C)CC)c2nc3ccccc3nc21 (configuration not stated) 31.6 µM
Nc1c(Cl)cc(Cl)cc1C(=O)OCC(=O)NC1CC1 35.5 µM
CCc1c(C)c2cc(Cl)c(O)c(CN(CC)CC)c2oc1=O 35.5 µM
CCOP(=O)(OCC)c1nc(/C=C/c2ccccc2)oc1NCc1ccc(OC)cc1 35.5 µM
Nc1c(S(=O)(=O)c2cccs2)c2nc3ccccc3nc2n1CC1CCCO1 (configuration not stated) 31.6 µM
NC(=O)c1cc2ccc(O)cc2oc1=NCc1ccccc1 35.5 µM
Cc1c(-c2cccc(NC(=O)c3cccs3)c2)nc2ncccn12 31.6 µM
CCN(c1ccccc1)S(=O)(=O)c1cc(C(=O)Oc2ccc3c(C)cc(=O)oc3c2)ccc1C 28.2 µM
CCNc1nc(C)c2cc(Br)c(=O)n(CC)c2n1 35.5 µM
COC(=O)C1=CN(Cc2cccs2)C=C(C(=O)OC)C1c1cccc(OC)c1OC 25.1 µM
CCN(CC)Cc1c(O)c(Cl)cc2c(C)c(C)c(=O)oc12 35.5 µM
Cc1c(C#N)c(N)nc2c3c(sc12)NC(=O)CC3c1ccccc1 (configuration not stated) 5.01 µM
CCOC(=O)c1cc2c(=O)n3ccccc3nc2n(CCOC)c1=NC(=O)c1ccncc1 31.6 µM
CC1=CN2C(=NC(=O)CC2(C)C(=O)N(CC(=O)NC2CCCC2)c2cc(C)cc(C)c2)C=C1 (configuration not stated) 39.8 µM
CCS(=O)(=O)Nc1ccc(C2=NN(C(C)=O)C(c3cccs3)C2)cc1 (configuration not stated) 35.5 µM
COc1ccc(-c2cn3cccnc3n2)cc1F 28.2 µM
CC(=O)Oc1ccc2c(C)c(CC(C)O)c(=O)oc2c1 (configuration not stated) 39.8 µM
c1ccc(C[n+]2cccc3c4ccccc4ccc32)cc1 39.8 µM
O=C1c2cnc3ncnn3c2CC2c3ccccc3CCN12 (configuration not stated) 12.6 µM
